A selection: hits, their analogues and other compounds. The true share with any hit is near 4.8%.
hgDAF-12 ag: agonists of H. glycines DAF-12 nuclear receptor; hit rate 1.8% among 370,000; HEK293 GAL4-hgDAF12 UAS-luciferase reporter, agonist luminescence; normalized to butyrate control; activation, % at 6.8 µM;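 active means activation above a cutoff set at the mean of all screened compounds plus 3 SD, cut at about 10% in these data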
ssDAF-12 act: activates DAF-12 receptor from parasite S. stercoralis; hit rate 1% among 370,000; HEK293 ssDAF-12/GRIP1 lit1-tk-luc reporter, luminescence; % of 3 µM dafachronic acid response; activation, % at 6.8 µM;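 active means activation above the mean over all tested compounds plus 3 SD, cut at about 0.9% in these data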
DAX1 inh-1: inhibitors of DAX1 repression of SF-1 activated StAR promoter; hit rate 1.1% among 370,000; inhibition, % at 6.8 µM; HEK293T StAR-luciferase reporter, SF-1/DAX-1 repression relief; AID 652010;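 active means inhibition above the mean over all tested compounds plus 3 SD, cut at about 3.6% in these data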;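 further: higher inhibition means more luminescence from relief of DAX-1 repression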
hcDAF12 agonist: activates DAF-12 receptor from parasite H. contortus; hit rate 1.4% among 370,000; HEK293 hcDAF-12 lit1-tk-luc reporter, luminescence; 0% DMSO, 100% Δ7-dafachronic acid; activation, % at 6.8 µM;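 active means activation above the mean of all tested compounds plus 3 SD, cut at about 5.5% in these data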
DAX1 inh-2: inhibits human nuclear receptor DAX1; P51843; HEK293 Gal4-DAX1 luciferase reporter, luminescence; inhibition, % at 6.75 µM; hit rate 0.99% among 340,000; AID 504766;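 active means inhibition above the mean over all tested compounds plus 3 SD, cut at about 4.2% in these data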;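 further: inhibition shows as a rise in luminescence from relieved DAX1 repression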
Target sequence (P51843 207-470 limits assumed): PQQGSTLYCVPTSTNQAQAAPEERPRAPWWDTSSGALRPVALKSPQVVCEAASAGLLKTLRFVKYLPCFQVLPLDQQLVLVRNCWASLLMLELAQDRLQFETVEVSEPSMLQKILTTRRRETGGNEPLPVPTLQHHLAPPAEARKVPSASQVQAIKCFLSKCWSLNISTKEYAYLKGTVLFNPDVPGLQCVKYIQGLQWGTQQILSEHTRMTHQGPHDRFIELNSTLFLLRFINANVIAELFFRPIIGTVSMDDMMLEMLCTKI
SMARCA2 activ: increases SMARCA2 function in MMTV reporter cells. hit rate 1% among 370,000. activation, % at 9.1 µM. MG213 cells, MMTV-luciferase reporter, dexamethasone, overnight; in the data active means activation above about 7.8%
Each line names hits and unclear results; the compound was inactive in the other large screens; ! = not confirmed by another sample.

CNS(=O)(=O)c1cccc(C(=O)OCC(=O)Nc2ccc(OC)cc2[N+](=O)[O-])c1	DAX1 inh-2 4.3
Cc1ccc(C(=O)Nc2cnc3ccccn3c2=O)cc1	DAX1 inh-1 4.0
CCOC(=O)C1CCCN(C(=O)c2ccc3oc(Cc4ccccc4)nc3c2)C1 (stereo not drawn)	hgDAF-12 ag 11
O=C(COC(=O)C1CCN(/C=C/C(=O)C(F)(F)F)CC1)Nc1cccc(F)c1	hcDAF12 agonist 6.0
CC(C)[C@H](NC(=O)OC(C)(C)C)C(=O)N1CCC(Oc2cccnc2)CC1	none (no result: DAX1 inh-2)
CCn1c2ccccc2c2cc(NC(=O)COC(=O)c3cccc(F)c3)ccc21	none (no result: DAX1 inh-2)
O=C(Cc1ccc(F)cc1)N/N=C/c1ccc(-c2ccc(Cl)c(C(=O)O)c2)o1	none
COc1ccc(OC)c(/C=C/C(=O)NC2=NCCS2)c1	none
O=C(O)CC(C(=O)O)n1nc(-c2ccccc2)cc1-c1ccccc1 (stereo not drawn)	hcDAF12 agonist 5.8
COc1ccc(C)cc1S(=O)(=O)N(C)CC(=O)N1CCCCC1	none
CN(C(=O)CSc1nc2ccccc2c(=O)n1-c1ccccc1F)C1CCS(=O)(=O)C1 (stereo not drawn)	ssDAF-12 act 0.9
CC(C)(C)OC(=O)NCc1cc2c(cc1/C=C/S(=O)(=O)NCc1ccc(F)cc1)OCO2	none (no result: DAX1 inh-2)
Cc1cc(C)nc(Nc2n[nH]c(-c3ccc(N)cc3)n2)n1	hgDAF-12 ag 11
O=C(CCS(=O)(=O)c1ccccc1)Nc1ccc(F)cc1F	none (no result: DAX1 inh-2)
CCCCCC(=O)N1C[C@@H](O)[C@H](n2cc(C3CC3)nn2)C[C@@H]1c1ccc(Cl)cc1	DAX1 inh-2 4.6
O=C1CCC[C@@H]2Cc3nc4ccc(O)cc4cc3[C@@H]3CCN1[C@H]23	none
CC(=O)Nc1nc(C)c(-c2csc(Nc3ccccn3)n2)s1	hgDAF-12 ag 10.5!
COC(=O)Cn1nc(-c2ccccc2)c2cccc(C(F)(F)F)c21	none (no result: DAX1 inh-1, DAX1 inh-2, SMARCA2 activ)
Cc1ccc(NC2SC(=O)N(CC(=O)O)C2=O)cc1 (stereo not drawn)	ssDAF-12 act 1.2
CN(C)C(=O)C1=NOC2(C1)C(=O)Nc1ccccc12 (stereo not drawn)	none (no result: DAX1 inh-2)
Nc1nc(-c2ccccc2)c(CC(=O)O)s1	none
CC(=O)c1sc(NC(=O)c2c(F)cccc2F)nc1-c1ccccc1	none
COC(=O)c1cc(-c2cccc3ccccc23)c(=O)n2c1CCC2	none (no result: DAX1 inh-2)
O=C(NC(=S)Nc1cccc2cccnc12)c1ccccc1	none
CCc1ccc(OCC(=O)O/N=C(\N)c2ccccn2)cc1	hgDAF-12 ag 11 (no result: DAX1 inh-2)
CC(=O)OCC(=O)N1CCN(C(=O)C(=O)c2cccc(C(F)(F)F)c2)CC1	none (no result: DAX1 inh-2)
CC(C(=O)NC1CCCc2ccccc21)N1CCN(c2ccc(F)cc2)CC1 (stereo not drawn)	none
c1ccc(-c2noc(-c3cccnc3)n2)cc1	DAX1 inh-1 3.6, SMARCA2 activ 7.9
CCN1CCN(CC(=O)N/N=C/c2ccc(F)cc2F)CC1	ssDAF-12 act 1.1
Cc1ccc(N=CC=C2OC(C)(C)C(C)(C)O2)cc1	hcDAF12 agonist 5.7
COn1c(-c2ccccc2)nc2ccc(Cl)cc21	hgDAF-12 ag 12
COc1ccccc1Cc1c(-c2ccccc2)nc2cc(C)c(Br)c(C)n12	none (no result: DAX1 inh-2)
Cc1cccc(C(=O)Nc2c(-c3ccccc3)nc3ncccn23)c1	none (no result: DAX1 inh-2)
CCNc1nc(N)c([N+](=O)[O-])c(Nc2cccc(Cl)c2)n1	none (no result: DAX1 inh-1, DAX1 inh-2, SMARCA2 activ)
CC(=O)Nc1c(-c2ccc(F)cc2)nc2ncccn12	none (no result: DAX1 inh-2)
O=C1C(=Cc2ccccc2[N+](=O)[O-])Cc2ccccc21	none
O=C(c1ccc(F)c(F)c1)N1CCC(Oc2cccnc2)CC1	none (no result: DAX1 inh-2)
CCOc1ccc(CCNC(=O)COC(=O)COc2ccc(Cl)cc2)cc1OCC	DAX1 inh-1 3.8
CCN(CC)CC(=O)Nc1ccc(-c2nc3cc(NC(=O)CN(CC)CC)ccc3o2)cc1	ssDAF-12 act 1.0
Cc1nc2ccc(NC(=O)c3cnc(Cl)c(Cl)c3)cc2s1	none
CC(C)(C)S(=O)(=O)N1C[C@H]2CC(=O)C(CCO)=C2[C@@H]1CCO	none (no result: DAX1 inh-2)
COc1ccc(NC(=O)Cc2cccs2)c(OC)c1	hgDAF-12 ag 10.5
CC(COc1ccc(OC(F)(F)F)cc1)CN1CCC(C(O)(c2ccccc2)c2ccccc2)CC1 (stereo not drawn)	none (no result: DAX1 inh-2)
C(=C/c1nccc2c1[nH]c1ccccc12)/c1ccc2c(c1)OCO2	hgDAF-12 ag 13
Cc1ccc(NC(=S)NNC(=O)c2c(Cl)c(C)nn2C)cc1	none
Cc1ccc(C(=O)NCCc2ccc(S(=O)(=O)N3CCCC3)cc2)cc1	none
O=C(Nc1nc2ccc(Cl)cc2s1)C1CC1	none
O=C(NC1CCCCN(Cc2cccc(Cl)c2)C1=O)c1cccc2nsnc12 (stereo not drawn)	none (no result: DAX1 inh-2)
CN1CCN(C(=O)Nc2ccccc2)CC1	none
CC(C)C[C@H]1COc2cccc(N3CCCC3)c2S(=O)(=O)N1C	none (no result: DAX1 inh-2)
COC(=O)C1=C(C)N(Cc2ccc(C(F)(F)F)cc2)C(=NCc2ccc3c(c2)OCO3)NC1c1ccccc1C(F)(F)F (stereo not drawn)	none (no result: DAX1 inh-2)
COc1ccc(C(CNC(=O)c2ccc(S(=O)(=O)Nc3ccccc3OC)cc2)N2CCCC2)cc1 (stereo not drawn)	DAX1 inh-1 4.2
O=C(CCCN1C(=O)/C(=C\c2ccccc2)SC1=S)Nc1cccc(C(=O)O)c1	none
Cc1ccc(NC(=O)/C=C/c2ccco2)nc1	ssDAF-12 act 1.6, DAX1 inh-1 6.5, hcDAF12 agonist 6.5
CN(C)/C=N/c1ncn(-c2ncc(C(F)(F)F)cc2Cl)n1	DAX1 inh-2 4.4
COc1ccc(NC(=O)C(c2ccnc3ccccc23)n2c(=O)c(-c3ccccc3)nc3ccccc32)cc1 (stereo not drawn)	hcDAF12 agonist 5.6 (no result: DAX1 inh-2)
O=C(CSc1nnc(-c2ccc(O)cc2)o1)Nc1cccc(O)c1	none
C/C(=N\NC(=O)c1cccc([N+](=O)[O-])c1)c1cccs1	DAX1 inh-2 4.9
O=C(Nc1nccs1)c1ccc(CSc2ccccc2)o1	DAX1 inh-1 6.2
NNC(=O)c1oc2ccccc2c1-n1cccc1	none
Nc1cccc(Oc2ccc3c(c2)C(=O)N(CC2CCCO2)C3=O)c1 (stereo not drawn)	hgDAF-12 ag 11.3
Cc1ccc(N(C)S(=O)(=O)c2cc(-c3cnc(C4CC4)o3)ccc2C)cc1	none
C/C(CC(=O)NCc1ccccc1Cl)=N/NC(=O)c1ccccn1	hgDAF-12 ag 11
